A selection: hits, their analogues and other compounds. The true share with any hit is near 2.9%.
Smad3 FoxH1 inh = Smad3 (human) transcription factor binding inhibition; P84022; TR-FRET Smad3/Dy647-FoxH1 peptide binding, europium anti-His; inhibition, % at 25 µM; 0.29% of 88,000 active; AID 630;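 active = compounds that reduce the energy-transfer binding signal between the protein and its labelled peptide by more than half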;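 also: 0% = Smad3 plus labelled peptide maximal FRET and 100% = peptide-only background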
Calb biofilm kill = kills Candida albicans biofilms; 0.14% of 85,000 active; C. albicans biofilm + clotrimazole, Alamar Blue; AID 834; inhibition, % at 6 µM;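 active = inhibition above 20%; inactive = inhibition below 20%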;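 also: preformed 24 hr biofilms exposed to compound for 48 hr; 0% = biofilm without compound and 100% = blank killed by clotrimazole plus chlorhexidine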
ERb coact inh = blocks coactivator binding to human estrogen receptor beta; inhibition, % at 25.6 µM; AID 633; TR-FRET ER-beta LBD / SRC1-Cy5 peptide binding; receptor agonist-loaded with 1 µM estradiol; 1.3% of 86,000 active;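 active = compounds whose percent inhibition of the receptor-coactivator binding signal exceeds about 50% in the single-dose screen, limit read from the data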;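 also: 0% = receptor plus peptide wells without compound and 100% = peptide-only wells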
ERa coact inh = ER-alpha (human) coactivator binding inhibition | P03372 | TR-FRET ER-alpha LBD / SRC-1 peptide, estradiol-bound | inhibition, % at 25.6 µM | 1.7% of 86,000 active; in the data active = inhibition above about 50%;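 also: 0% = receptor plus peptide control and 100% = peptide only without receptor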
Target sequence (P03372 whole entry, looked up, the tested form may be a part): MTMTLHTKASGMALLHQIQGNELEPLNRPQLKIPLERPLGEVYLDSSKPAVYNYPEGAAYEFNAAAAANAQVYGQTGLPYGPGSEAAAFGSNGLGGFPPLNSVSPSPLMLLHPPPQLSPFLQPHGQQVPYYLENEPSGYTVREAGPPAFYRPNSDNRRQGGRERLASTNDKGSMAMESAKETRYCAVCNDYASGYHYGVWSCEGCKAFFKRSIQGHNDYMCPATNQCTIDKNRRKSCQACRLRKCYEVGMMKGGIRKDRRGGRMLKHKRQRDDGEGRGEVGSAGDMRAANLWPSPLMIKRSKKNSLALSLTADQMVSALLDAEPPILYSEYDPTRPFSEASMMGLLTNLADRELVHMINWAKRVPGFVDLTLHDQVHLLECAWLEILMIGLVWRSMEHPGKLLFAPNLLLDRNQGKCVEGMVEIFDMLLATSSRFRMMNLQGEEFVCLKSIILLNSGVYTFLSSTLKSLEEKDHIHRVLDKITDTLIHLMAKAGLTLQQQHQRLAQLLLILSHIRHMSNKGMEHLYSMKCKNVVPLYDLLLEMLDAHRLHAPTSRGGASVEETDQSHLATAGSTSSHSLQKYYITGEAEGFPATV
ERa coact pot = enhances coactivator binding to human estrogen receptor alpha; coactivator binding (% of control), % at 25.6 µM; 1.3% of 86,000 active; P03372; AID 639; TR-FRET ERalpha-LBD/SRC-Cy5 coactivator binding, 2 h; 100 = basal binding, no effect; in the data active = activity above about 200%;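 also: binding measured in presence of low estradiol as agonist stimulus; 0% = peptide alone without receptor and 100% = receptor with peptide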
HePTP inh = inhibitors of human HePTP phosphatase. recombinant HePTP phosphatase activity, OD absorbance. 0.64% of 110,000 active. inhibition, % at 20 µM. AID 521; in the data active = inhibition above about 50%;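 also: plate controls were vehicle for no effect and reference inhibitor for full effect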
Active calls of the source: *; x = no result given; [ ] = remark or other dose.

SMILES	Smad3 FoxH1 inh	Calb biofilm kill	ERb coact inh	ERa coact inh	ERa coact pot	HePTP inh
O=C(Nc1ccc(NC(=O)c2ccc([N+](=O)[O-])cc2Cl)cc1Cl)c1ccco1	x	x	x	x	x	7
Cc1ccc2c(c1)N(C(=O)c1ccco1)C(C)(C)c1ssc(=S)c1-2	-9	64*	-1	7	84	8
CCCC(=O)Nc1c(C)n(C)n(-c2ccccc2)c1=O	x	x	x	x	x	-2
CCOC(=O)c1ccc(-c2ccc(/C=C3\Sc4ccccc4C3=O)o2)cc1	x	x	x	x	x	-24
CC(C)C(=O)NC(=O)NCc1cccc([N+](=O)[O-])c1	x	x	x	x	x	7
COc1ccc(S(=O)(=O)N(CC(=O)Nc2ccc(Cl)cc2C)Cc2ccccc2)cc1OC	x	x	x	x	x	3
CCC(c1nnnn1Cc1ccc2c(c1)OCO2)N1CCN(c2ccccc2)CC1 (stereo not drawn)	-6	-1	2	4	100	5
COc1cc(/C=N/NC(=O)C(C)Nc2ccc(Cl)cc2)cc(OC)c1OC (stereo not drawn)	x	x	x	x	x	1
C1CCC(c2nn3c(-c4n[nH]c5c4CCC5)nnc3s2)CC1	12	-3	61*	75*	20	8
O=C(N/N=C/C(Br)=C/c1ccccc1)c1cc(-c2ccco2)[nH]n1	x	x	x	x	x	102*
Oc1ccccc1C=Nc1ccc2c(c1)ncn2-c1ccccc1	x	x	x	x	x	4
COc1ccc2nc(SCC(=O)Nc3ccc(Cl)c(Cl)c3)[nH]c2c1	x	x	x	x	x	7
CCOC(=O)C1=C(C)N=c2s/c(=C\c3cc4c(cc3Cl)OCO4)c(=O)n2C1c1cccs1 (stereo not drawn)	x	x	x	x	x	8
Cc1sc2nc(C(C)Nc3ccccc3N3CCOCC3)[nH]c(=O)c2c1C (stereo not drawn)	-3	3	-5	-12	254*	7
COc1ccc2c(C)cc(SCC(=O)c3ccc4c(c3)OCO4)nc2c1	-4	4	12	16	300*[fluorescence artefact?]	x
COc1ccc(N(CC(=O)Nc2ccc(C)cc2C)S(=O)(=O)c2ccc(C)cc2)c(OC)c1	x	x	x	x	x	-5
Cc1cc2sc3ccccc3c(=O)c2cc1O	x	x	x	x	x	6
NC1=NC2(CCCCC2)n2c(nc3ccccc32)N1	1	-1	3	52*[fluorescence artefact?]	36	6
O=C(NCCN1CCOCC1)NC1(C(F)(F)F)Oc2ccccc2O1	2	4	2	1	617*[fluorescence artefact?]	7
CCOc1ccc(N(CC(=O)NC(C)CC)S(=O)(=O)c2ccc(Br)cc2)cc1 (stereo not drawn)	x	x	x	x	x	4
Cc1nc2ccc3nc(NC(=O)c4ccc5c(c4)OCCO5)sc3c2s1	-30	5	44	62*[fluorescence artefact?]	418*[fluorescence artefact?]	0
Cc1nc(N2CCN(c3ccccc3)CC2)c2c3c(sc2n1)CCC3	4	2	-3	-1	86	4
COc1cc2[nH]c(=S)n(N(C(C)=O)C(C)=O)c(=O)c2cc1OC	13	4	-78	-67	201*[fluorescence artefact?]	x
Cc1cc(NC(=O)CSc2nc3c(sc4ccccc43)c(=O)n2CCCN2CCOCC2)n[nH]1	-10	8	-7	6	81	x
CC1CCN(CCCNC(=O)c2coc3nc4ccccc4nc23)CC1	0	x	-9	-12	114	16
SMILES	Smad3 FoxH1 inh	Calb biofilm kill	ERb coact inh	ERa coact inh	ERa coact pot	HePTP inh
Cc1cccc(-n2nc3c(c2NC(=O)c2ccc(Br)o2)CSC3)c1	6	2	0	1	211*	-7
Cc1ccc(CCNC(=O)c2coc3nc4ccccc4nc23)cc1	8	6	-6	-24	290*[fluorescence artefact?]	2
COC(=O)CSc1nc(N)c(C#N)c(-c2ccc(O)cc2)c1C#N	x	x	x	x	x	-12
CC(=O)c1cccc(NC(=O)CN(c2ccccc2)S(=O)(=O)c2ccccc2[N+](=O)[O-])c1	x	x	x	x	x	4
CCC(c1nnnn1Cc1ccc2c(c1)OCO2)N1CCN(c2ccc(F)cc2)CC1 (stereo not drawn)	7	3	79*[fluorescence artefact?]	2	103	1
CC(=O)N1CCN(C2=Nc3cccc4cccc2c34)CC1	-1	4	-9	-9	105	-4
Cc1ccc(N=C2NC(=O)/C(=C/c3ccc(O)c([N+](=O)[O-])c3)S2)cc1Cl	x	x	x	x	x	102*
Clc1ccc(OCc2nn3c(-c4ccco4)nnc3s2)c(Cl)c1	18	-3	50	66*[fluorescence artefact?]	173	40
CSc1nnc(-c2sc3cc(C(F)(F)F)cnc3c2-c2ccccn2)n1C	3	5	-1	1	347*[fluorescence artefact?]	x
Cc1ccc(-c2cc(C(=O)Nc3ccc(Br)cc3)c3ccccc3n2)o1	x	x	x	x	x	10
O=C(Nc1nnc(C2CCCCC2)s1)c1ccc(Br)s1	-9	4	52*[fluorescence artefact?]	11	367*[fluorescence artefact?]	2
COc1cccc(-n2nnc3c(=O)n(Cc4ccc(Br)cc4)cnc32)c1	6	2	34	52*[fluorescence artefact?]	354*[fluorescence artefact?]	-10
CC1(C)Cc2c(ccc3ccccc23)C(c2cc3ccccc3oc2=O)=N1	6	10	18	60*[fluorescence artefact?]	73	x
C=CCc1cccc2cc(C(=O)Nc3ccc(Cl)c(Cl)c3)c(=O)oc12	x	x	x	x	x	2
COc1cc2c(=O)n(Cc3ccccc3)c(=O)n(CC(=O)NCc3ccco3)c2cc1OC	-140	4	4	37	349*[fluorescence artefact?]	13
CCN(CC)c1ccc(N2C(=O)/C(=C\c3ccco3)SC2=S)cc1	x	x	x	x	x	14
CCOc1ccc2nc(Nc3nc4c(c(=O)[nH]3)CCC4)nc(C)c2c1	19	10	36	52*[fluorescence artefact?]	178	11
Cc1cc(C)c(C#N)c(SCc2cc3c(cc2Cl)OCO3)n1	-4	4	58*[fluorescence artefact?]	56*[fluorescence artefact?]	189	x
COc1ccc(NC(=O)COc2ccc(Br)cc2C(C)(C)C)c([N+](=O)[O-])c1	x	x	x	x	x	4
CCCSc1nc2c(c(=O)[nH]c(=O)n2C)n1Cc1ccc(C)cc1	9	9	33	67*[fluorescence artefact?]	119	0
CC(=O)Nc1ccc(NS(=O)(=O)c2ccc(NC(C)=O)cc2)cc1	x	x	x	x	x	7
Cc1nnc(Sc2nc3c(c(=O)n(C)c(=O)n3C)n2Cc2ccccc2Cl)s1	6	-2	1	64*[fluorescence artefact?]	102	x
Cn1c(=O)oc2cc(S(=O)(=O)Nc3ccc4c(c3)OCO4)ccc21	10	-4	45	57*[fluorescence artefact?]	51	1
CC(=O)CSc1nnnn1-c1ccccc1	x	x	x	x	x	-7
COc1cccc(-n2c(SCC(=O)Nc3cc(C)on3)nc3c([nH]c4ccccc43)c2=O)c1	28	7	10	21	110	10
SMILES	Smad3 FoxH1 inh	Calb biofilm kill	ERb coact inh	ERa coact inh	ERa coact pot	HePTP inh
Cc1cc2c(cc1C)CN(c1ccc(C=Nc3cccc(Br)c3)cc1)C2	x	x	x	x	x	1
Cc1ccc(-c2ccc(/C=C3/SC(=S)NC3=O)o2)cc1Cl	x	x	x	x	x	8
Cc1c(C(=O)N2CCOCC2)sc2ncnc(N3CCc4ccccc4C3)c12	-10	7	16	24	109	5
Cc1nc(SCC(=O)NCCc2ccccc2)c2oc3ccccc3c2n1	24	5	7	26	264*[fluorescence artefact?]	x
CCc1nc2sc3ccccc3c(=O)c2c(=O)n1Cc1ccco1	10	7	68*	76*[fluorescence artefact?]	57	x
O=C(CSc1nc2c(c(=O)n1-c1ccc(Cl)cc1)SCC2)Nc1nccs1	-30	5	6	28	142	6
COc1ccc(CCNC(=O)/C=C/c2cc(OC)ccc2OC)cc1	x	x	x	x	x	6

Screens from PubChem BioAssay.
